The panel holds about 83,000 compounds, 20% with a hit somewhere; the sample as a whole holds those more often.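 The endpoint reported here, percent growth, reads 100 for growth as untreated, 0 for no net growth and -100 for all cells dead.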 Calls of active or inactive are those of the source. How the source made its calls: active means growth percent below 10; inactive means the rest.
tested on: NCI/ADR-RES ovarian; assay: NCI-60 one-dose screen, 48 h (100 = growth as untreated, 0 = no growth, -100 = all killed); settings: 10 µM unless noted

SMILES	growth
COc1cc(C2CC(c3ccccc3)=NN2C=O)ccc1Oc1nc2c(c(=O)n(C)c(=O)n2C)n1C (stereo unspecified)	57.9% (inactive)
COc1ccc2[nH]cc(C3(c4c[nH]c5ccc(OC)cc45)C(=O)Nc4ccc(F)cc43)c2c1	94% (inactive)
CC1=CC(=O)OC1C/C=C(\C)CCC1[C@@]2(C)CCC[C@@](C)(C(=O)O)C2CC[C@@]1(C)O (stereo partly specified)	91.8% (inactive)
CC1=C(/C=C/C(C)=C/C=C(C(=O)O)\C(C)=C\C(=O)O)C(C)(C)CCC1	102% (inactive)
CCN(CCC#N)c1ccccc1	105% (inactive)
CCCCOC(=O)c1cc(O)c(O)c(O)c1	74.4% (inactive)
COc1cccc(-c2nc3sccn3c2-c2ccnc(NCCN3CCCNS3(=O)=O)n2)c1	105% (inactive)
CC(=O)Oc1ccccc1C(=O)Nc1ncc([N+](=O)[O-])s1	20.6% (inactive)
Cc1ccc([C@H]2c3[nH]c4ccccc4c3C[C@H]3C(=O)N(CCCCCCC(=O)NO)CC(=O)N23)cc1	94.5% (inactive)
COc1ccc(-c2cc(-c3cn(-c4cccc(Cl)c4)nc3-c3ccc(OC)cc3)[nH]c(=S)n2)cc1	99.6% (inactive)
CCn1c(Cc2ccccc2Nc2c(Cl)cccc2Cl)nnc1SCC(=O)Nc1ccccc1C(F)(F)F	87.4% (inactive)
COc1cc(/C=C/c2cc(/C=C/c3ccc(O)c(OC)c3)n(C(=O)c3ccccc3Br)n2)ccc1O	28.1% (inactive)
CCOC(=O)C(Cc1ccccc1)n1c(O)c(/C=N/c2ncc(Cc3ccc(Cl)cc3Cl)s2)sc1=S (stereo unspecified)	5.71% (active)
Cc1nn(-c2cccc(Cl)c2)c(C)c1N=Nc1ccc(Br)cc1	105% (inactive)
O=C(N/N=C\c1cc(Br)ccc1O)c1ccncc1	12.4% (inactive)
CC(C)OC1OC(OC(C)C)C(OC(C)C)OC1OC(C)C (stereo unspecified)	105% (inactive)
COc1ccc2c(c1)C1=NN(C(=O)CO)[C@H](c3ccc(OC(F)(F)F)cc3)[C@@H]1CC2	85.5% (inactive)
Cn1c(-c2ccccc2)cc(=O)n1-c1ccccc1	112% (inactive)
CC(C)(C)c1ccc(C(=O)Nc2sc3cc(O)ccc3c2C(N)=O)cc1	71.7% (inactive)

SMILES	growth
O=C1N(Cc2ccccc2Cl)c2ccccc2C12NN=C(c1ccccc1)S2 (stereo unspecified)	45.2% (inactive)
CC(=O)c1ccc(N2C(=O)c3ccc(Oc4ccccc4)cc3C2=O)cc1	105% (inactive)
CC1CCCN(CCCCOc2ccc(-c3ccc(C#N)cc3)cc2)C1 (stereo unspecified)	89.7% (inactive)
CNC(=O)c1c(NC(=O)c2cccc(C(F)(F)F)c2)sc2c1CCC(=O)C2	-7.1% (active)
OC(COCc1ccccc1)COCc1ccccc1	127% (inactive)
CN1CCCN(CCNc2nccc(-c3c(-c4cccc(O)c4)nc4sccn34)n2)S1(=O)=O	102% (inactive)
CC(=O)NC1C(O[C@H]2C[C@H]3[C@@H]4CC=C5C[C@@H](O)CC[C@]5(C)[C@H]4CC[C@]3(C)[C@H]2[C@H](C)C(=O)CCC(C)C)OCC(O)C1O (stereo partly specified)	88.8% (inactive)
CN(C)c1nc(-c2cccs2)n2nc(-c3ccc(Cl)cc3)cc2n1	38.3% (inactive)
O=C1NN(C(=O)c2ccccc2)C(c2ccc(Cl)c(Cl)c2)=C/C1=C\c1ccccc1[N+](=O)[O-]	17.7% [6.75 µM] (inactive)
COc1ccc(C(=O)OC2C(OC3C(O)COC(O[C@H]4C[C@H]5[C@@H]6CC=C7C[C@@H](O)CC[C@]7(C)[C@H]6CC[C@]5(C)[C@H]4[C@H](C)C(=O)CCC(C)C)C3OC(=O)C(C)C)OCC(O)C2O)cc1 (stereo partly specified)	75% (inactive)
CCSCC1CC(O)(c2ccccc2)C(c2ccccc2)C(c2ccc(F)cc2)O1 (stereo unspecified)	-24.8% (active)
Nc1c(N)c2ccccc2c2ccccc12	101% (inactive)
Cc1csc(N/N=C/c2ccncc2)n1	107% (inactive)
COc1ccc(-c2cc(C(=O)Nc3ccc(C)cc3)nc3[nH]c(=O)sc23)cc1	78.3% (inactive)
COc1ccccc1-[n+]1cc(-c2ccc(-c3ccccc3)cc2)n2c1CCCCC2	86.9% (inactive)
COc1ccc(/C=N/NC(N)=S)c(OC)n1	109% (inactive)
Nc1c(Br)cc2c(c1Br)Cc1cc(Cl)ccc1-2	95.8% (inactive)
Nc1nc(NC2CC2)cc(-c2cccc(Cl)c2Cl)n1	25% (inactive)
COc1cc2c(c(OC)c1O)C(=O)C(OC)C(c1ccc(O)c(O)c1)O2 (stereo unspecified)	16.6% (inactive)

tested on: T-47D breast; assay: as above; settings: 10 µM unless noted

SMILES	growth
COc1cc(C2CC(c3ccccc3)=NN2C=O)ccc1Oc1nc2c(c(=O)n(C)c(=O)n2C)n1C (stereo unspecified)	69.7% (inactive)
COc1ccc2[nH]cc(C3(c4c[nH]c5ccc(OC)cc45)C(=O)Nc4ccc(F)cc43)c2c1	93.7% (inactive)
CC1=CC(=O)OC1C/C=C(\C)CCC1[C@@]2(C)CCC[C@@](C)(C(=O)O)C2CC[C@@]1(C)O (stereo partly specified)	87.3% (inactive)
CC1=C(/C=C/C(C)=C/C=C(C(=O)O)\C(C)=C\C(=O)O)C(C)(C)CCC1	101% (inactive)
CCN(CCC#N)c1ccccc1	101% (inactive)
CCCCOC(=O)c1cc(O)c(O)c(O)c1	61% (inactive)
COc1cccc(-c2nc3sccn3c2-c2ccnc(NCCN3CCCNS3(=O)=O)n2)c1	95.3% (inactive)
CC(=O)Oc1ccccc1C(=O)Nc1ncc([N+](=O)[O-])s1	61.7% (inactive)
Cc1ccc([C@H]2c3[nH]c4ccccc4c3C[C@H]3C(=O)N(CCCCCCC(=O)NO)CC(=O)N23)cc1	19.5% (inactive)
COc1ccc(-c2cc(-c3cn(-c4cccc(Cl)c4)nc3-c3ccc(OC)cc3)[nH]c(=S)n2)cc1	72.1% (inactive)
CCn1c(Cc2ccccc2Nc2c(Cl)cccc2Cl)nnc1SCC(=O)Nc1ccccc1C(F)(F)F	47.6% (inactive)
COc1cc(/C=C/c2cc(/C=C/c3ccc(O)c(OC)c3)n(C(=O)c3ccccc3Br)n2)ccc1O	49% (inactive)
CCOC(=O)C(Cc1ccccc1)n1c(O)c(/C=N/c2ncc(Cc3ccc(Cl)cc3Cl)s2)sc1=S (stereo unspecified)	-3.64% (active)
Cc1nn(-c2cccc(Cl)c2)c(C)c1N=Nc1ccc(Br)cc1	80.5% (inactive)
O=C(N/N=C\c1cc(Br)ccc1O)c1ccncc1	-3.65% (active)
CC(C)OC1OC(OC(C)C)C(OC(C)C)OC1OC(C)C (stereo unspecified)	115% (inactive)
COc1ccc2c(c1)C1=NN(C(=O)CO)[C@H](c3ccc(OC(F)(F)F)cc3)[C@@H]1CC2	82.1% (inactive)
Cn1c(-c2ccccc2)cc(=O)n1-c1ccccc1	102% (inactive)
CC(C)(C)c1ccc(C(=O)Nc2sc3cc(O)ccc3c2C(N)=O)cc1	61.5% (inactive)

SMILES	growth
O=C1N(Cc2ccccc2Cl)c2ccccc2C12NN=C(c1ccccc1)S2 (stereo unspecified)	72.3% (inactive)
CC(=O)c1ccc(N2C(=O)c3ccc(Oc4ccccc4)cc3C2=O)cc1	106% (inactive)
CC1CCCN(CCCCOc2ccc(-c3ccc(C#N)cc3)cc2)C1 (stereo unspecified)	79.1% (inactive)
CNC(=O)c1c(NC(=O)c2cccc(C(F)(F)F)c2)sc2c1CCC(=O)C2	-32.8% (active)
OC(COCc1ccccc1)COCc1ccccc1	101% (inactive)
CN1CCCN(CCNc2nccc(-c3c(-c4cccc(O)c4)nc4sccn34)n2)S1(=O)=O	60.7% (inactive)
CC(=O)NC1C(O[C@H]2C[C@H]3[C@@H]4CC=C5C[C@@H](O)CC[C@]5(C)[C@H]4CC[C@]3(C)[C@H]2[C@H](C)C(=O)CCC(C)C)OCC(O)C1O (stereo partly specified)	45.4% (inactive)
CN(C)c1nc(-c2cccs2)n2nc(-c3ccc(Cl)cc3)cc2n1	30.7% (inactive)
O=C1NN(C(=O)c2ccccc2)C(c2ccc(Cl)c(Cl)c2)=C/C1=C\c1ccccc1[N+](=O)[O-]	27.6% [6.75 µM] (inactive)
COc1ccc(C(=O)OC2C(OC3C(O)COC(O[C@H]4C[C@H]5[C@@H]6CC=C7C[C@@H](O)CC[C@]7(C)[C@H]6CC[C@]5(C)[C@H]4[C@H](C)C(=O)CCC(C)C)C3OC(=O)C(C)C)OCC(O)C2O)cc1 (stereo partly specified)	-1.53% (active)
CCSCC1CC(O)(c2ccccc2)C(c2ccccc2)C(c2ccc(F)cc2)O1 (stereo unspecified)	-17.5% (active)
Nc1c(N)c2ccccc2c2ccccc12	104% (inactive)
Cc1csc(N/N=C/c2ccncc2)n1	94% (inactive)
COc1ccc(-c2cc(C(=O)Nc3ccc(C)cc3)nc3[nH]c(=O)sc23)cc1	58.7% (inactive)
COc1ccccc1-[n+]1cc(-c2ccc(-c3ccccc3)cc2)n2c1CCCCC2	-5.11% (active)
COc1ccc(/C=N/NC(N)=S)c(OC)n1	80% (inactive)
Nc1c(Br)cc2c(c1Br)Cc1cc(Cl)ccc1-2	66% (inactive)
Nc1nc(NC2CC2)cc(-c2cccc(Cl)c2Cl)n1	32.2% (inactive)
COc1cc2c(c(OC)c1O)C(=O)C(OC)C(c1ccc(O)c(O)c1)O2 (stereo unspecified)	50.3% (inactive)
